This passage reports outcome and AC50 results from PubChem BioAssay (EPA / NIEHS).

One may read the AC50 as the concentration at which the activity in the assay is half-maximal.

Active and inactive are the calls of the source. Rule for the calls: active = hit-call score of the fitted dose curve at least 0.9, where 1 is the maximum; inactive = score below 0.9.

This test is described as follows: CEETOX_H295R_CORTIC: CeeTox H295R High-throughput Steroidogenesis Assay for Corticosterone (CORTIC) (AID 2283437).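 Note: corticosterone secreted into medium quantified by mass spectrometry.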 Conditions: actives raise or lower the signal. On the procedure:
CEETOX_H295R is a cell-based, multiplexed-readout assay that uses H295R, a human adrenal gland cell line, with measurements taken at 48 hours after chemical dosing in a 96-well plate.CEETOX_H295R_CORTIC is one of 23 assay component(s) measured or calculated from the CEETOX_H295R assay. It is designed to make measurements of hormone induction, a form of inducible reporter, as detected with absorbance signals by HPLC-MS-MS technology.Data from the assay component CEETOX_H295R_CORTIC was analyzed into 1 assay endpoint. This assay endpoint, CEETOX_H295R_CORTIC, was analyzed with bidirectional fitting relative to DMSO as the negative control and baseline of activity. Using a type of inducible reporter, gain or loss-of-signal activity using HPLC-MS-MS was used to understand synthesis of Corticosterone in H295R cell line at 48hr of chemical exposure. To generalize the intended target to other relatable targets, this assay endpoint is annotated to the steroid hormone intended target family, where the subfamily is glucocorticoids.
Cell culture and media preparation procedures were conducted in accordance with OECD Test No. 456 guidelines, with minor modifications. H295R cells (ATCC CRL-2128) were expanded for 5 passages and frozen in batches in liquid nitrogen. Prior to the steroidogenesis assay, H295R cells were thawed and passed at least 4 times. The maximum passage was 10. Cells were maintained in a 1:1 mixture of DMEM/F12 supplemented with 5ml/L ITS+ Premix (BD Bioscience) and 12.5 ml/L Nu-Serum (BD Bioscience). After seeding cells into 96-well plates at 50-60% confluency, cells were allowed to adhere overnight. Prior to chemical testing, culture medium was replaced with 175 uL medium containing 10 uM forskolin to stimulate steroidogenesis for 48 hours. Following prestimulation, forskolin medium was replaced with medium containing test chemical solubilized in DMSO (ensuring a final concentration of 0.1% DMSO). Test chemicals were incubated for 48 hours, then the medium was removed and split into 2 vials containing approximately 75uL each, and stored at -80 C prior to hormone analysis. For steroid quantification, media samples were shipped to OpAns, LLC (Durham, NC) on dry ice, and samples were thawed to room temperature prior to liquid-liquid extraction. Steroid hormones were extracted from media samples using methyl tertbutyl ether (MTBE). An extra derivatization with dansyl chloride was included for estrogen (estrone and estradiol) detection only. Steroid hormones were separated by HPLC, eluted using a reverse phase C18 gradient with electrospray positive ionization, followed by quantification by tandem mass spectrometry (MS/MS). Data were acquired on a MassHunter Workstation Acquisition version B03.01 (Agilent Technologies, Inc.) and processed using MassHunter Quantitative Analysis for QQQ. Accuracy was determined for each hormone analyte from 3 standards to determine upper and lower limits of quantification (ULOQ and LLOQ, respectively) using a 7-point standard curve. Precision and accuracy of the extraction and quantification methods were calculated as the percent relative standard deviation (%RSD) of the spiked standards and percent spiked standard recovered, respectively. […] Test medium was removed following chemical exposure, and cell viability was evaluated in the same wells by MTT. MTT procedures were as follows: after removal of test medium, 500 uL of 0.5 mg/ml of 3-[4,5-dimethylthiazol-2-y]2,5-diphenyltetrazoliumbromide solution was added to the cells. Following a 4-hour incubation at 37 C and 5% CO2 to allow formazan-crystal formation, the MTT solution was removed and blue formazan salt crystals were solubilized using 500uL anhydrous isopropanol with shaking for 20 minutes. Absorbance was read at 570 and 650nm using a Packard Fusion microplate reader. Background correction of absorbance units was used to determine percent change relative to controls. […]
Turning to `CCC(C)Nc1c([N+](=O)[O-])cc(C(C)(C)C)cc1[N+](=O)[O-]` (configuration not stated), the result was inactive.
On the same count and under the same terms, with `CCN(CC)C(=O)SCc1ccc(Cl)cc1` the entry was “inactive”; with `C[C@H]1[C@H](c2ccc(Cl)cc2)SC(=O)N1C(=O)NC1CCCCC1`, “inactive”.
As to `CCCN(CCOc1c(Cl)cc(Cl)cc1Cl)C(=O)n1ccnc1`, the half-maximal activity concentration (AC50) is 0.0122 µM (active).
With `O=[N+]([O-])c1c(Cl)c(Cl)c(Cl)c(Cl)c1Cl`, the outcome was inactive.
With `CCc1ccc(C(=O)NN(C(=O)c2cc(C)cc(C)c2)C(C)(C)C)cc1`, the compound was classed as inactive.
Take `Oc1cc(Cl)ccc1Oc1ccc(Cl)cc1Cl`: the result was inactive.
The same measure, in the same setting: with `O=C(NC(=O)c1c(F)cccc1F)Nc1ccc(OC(F)(F)C(F)OC(F)(F)F)c(Cl)c1` (configuration not stated) the entry was “inactive”; with `CC(C)N(C(=O)COc1nnc(C(F)(F)F)s1)c1ccc(F)cc1`, “inactive”; with `O=[N+]([O-])/N=C1\NCCN1Cc1ccc(Cl)nc1`, “inactive”.
In the case of `CC(C)(C)C(O)/C(=C\c1ccc(Cl)cc1Cl)n1cncn1` (configuration not stated), the call was inactive.
As to `CC1(C)C(C=C(Cl)Cl)C1C(=O)OC(C#N)c1ccc(F)c(Oc2ccccc2)c1` (configuration not stated), the compound was classed as inactive.
On the same count and under the same terms, with `Oc1ccc(Cl)cc1Cc1ccccc1` the entry was “inactive”; with `CNC(=O)Oc1ccccc1OC(C)C`, “inactive”.
Turning to `O=C(O)COc1ccc(Cl)cc1Cl`, the compound was called inactive.
Same read-out and setting: with `CCC(C)(C)C(=O)OC1=C(c2ccc(Cl)cc2Cl)C(=O)OC12CCCCC2` the entry was “inactive”; with `CNC(=O)/C=C(\C)OP(=O)(OC)OC`, “inactive”; with `N#Cc1c(Cl)c(Cl)c(Cl)c(C#N)c1Cl`, “inactive”.
Regarding `COc1nn(CSP(=S)(OC)OC)c(=O)s1`, the half-maximal activity concentration (AC50) is 33.1 µM (active).
As to `C#CCN1C(=O)COc2cc(F)c(N3C(=O)C4=C(CCCC4)C3=O)cc21`, the compound was classed as inactive.
Regarding `COP(=S)(OC)Oc1ccc(SC)c(C)c1`, the compound was classed as inactive.
As for `CC[C@H](C)[C@H]1O[C@]2(C=C[C@@H]1C)C[C@@H]1C[C@@H](C/C=C(\C)[C@@H](O[C@H]3C[C@H](OC)[C@@H](O[C@H]4C[C@H](OC)[C@@H](O)[C@H](C)O4)[C@H](C)O3)[C@@H](C)/C=C/C=C3\CO[C@@H]4[C@H](O)C(C)=C[C@@H](C(=O)O1)[C@]34O)O2` (tested in a mixture with another compound), the call was inactive.
